Records with an inconclusive call do not appear. A call without a number means that no potency is given here. Calls of active or inactive are those of the source. Calls come from the whole dose curve; as a rule, active = well fitted activation curve with a large enough effect; inconclusive = small, poorly fitted or top-dose-only effect; inactive = flat fitted curve, though single readings scatter.
Potency is the fitted concentration of half-maximal effect.

This assay is described as follows: qHTS for Inhibitors of Cell Surface uPA Generation: Confirmatory Assay for Cherry-picked Compounds. The conditions noted are these: cell surface uPA activity generation, qHTS confirmation; series mostly up to 115 µM. In outline: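 RAW 264.7 cells at 4000/well, incubated overnight, then treated with compounds. After 24 h at 37 C, viability was read by ATPlite luminescence. An increase in signal indicates blocked uPA-dependent LF entry.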
Background: Quantitative high-throughput screening tests each substance at several concentrations.
As to `C[C@@H](NC(=O)c1nc[nH]c1C(=O)NCc1ccc(CNC(=O)OC(C)(C)C)cc1)c1ccccc1`, the Potency entry is “inactive”.

Regarding `Cc1nn(-c2ccc(F)cc2)c(C)c1NS(=O)(=O)c1ccc(Cl)cc1`, the Potency entry is “inactive”.

Consider `CCC1(CC)NC(=O)N(CC(=O)OCC(=O)c2cc(C)c(C)cc2C)C1=O`, for which the Potency entry was “inactive”.

`CC(C)C(NC(=O)Cc1ccccc1)C(=O)N1CCN(c2cccc(Cl)c2)CC1` (configuration not stated): the Potency result was “inactive”.

With `Cc1nc2nc(C)c(NS(=O)(=O)c3ccc(Cl)cc3)c(=O)n2[nH]1`, the Potency entry was “inactive”.

`COc1cc(CCC(=O)OCC(=O)NCc2ccccc2)cc(OC)c1OC`: the Potency entry is “inactive”.

Regarding `O=C(O)c1ccc(-c2ccc(/C=C3\NC(=O)N(Cc4ccc(Cl)cc4)C3=O)o2)cc1`, the Potency result is “inactive”.

As to `O=[N+]([O-])c1ccc(SCc2ccncc2)nc1`, the Potency result is “inactive”.

Consider `CC1(C)S[C@@H]2[C@H](NC(=O)C(C(=O)O)c3ccccc3)C(=O)N2[C@H]1C(=O)O` (some centres not stated), for which the Potency result is “inactive”.

`Cc1ccsc1/C=C(\C#N)C(=O)NC1CCS(=O)(=O)C1` (configuration not stated): the Potency result is “inactive”.

In the case of `CC1CCCN(C(=O)c2ccc(CNc3c(N4CCCCC4)c(=O)c3=O)cc2)C1` (configuration not stated), the Potency result was “inactive”.

For the molecule `COCCCN1CC23C=CC(O2)C(C(=O)O)C3C1=O` (configuration not stated), the Potency entry is “inactive”.

For the molecule `CCCCCN(C(=O)CCC(=O)OCCOc1cccc(Cl)c1)c1c(N)n(CCCC)c(=O)[nH]c1=O`, the Potency result was “inactive”.

On to `CCN(CC)c1ccc(C=NCCc2ccc(S(N)(=O)=O)cc2)cc1`, for which the Potency result is “inactive”.

For the molecule `COC(/C=C/Nc1ccc(Cl)cc1)=C(C#N)C#N`, the Potency entry was “inactive”.

With `CN(Cc1ccc(C(C)(C)C)cc1)C(=O)Cc1ccc(S(=O)(=O)N2CCOCC2)s1`, the Potency entry was “inactive”.

Turning to `CC1=CC(C)(C)N2C(=O)C3(NCCc4c3[nH]c3ccccc43)c3cc(C)cc1c32` (configuration not stated), the Potency was 2.33 µM (active).
